Test results taken from PubChem BioAssay (EPA / NIEHS).
The source made the active and inactive calls. The calls were made as follows: active = hit-call score of the fitted dose curve at least 0.9, where 1 is the maximum; inactive = score below 0.9.

Experiments:
[1] = read-out: Vascular endothelial growth factor receptor 2 (Homo sapiens) (UniProt P35968); assay: BSK_4H_VEGFRII: BioMAP Diversity Plus: 4H Assay for Vascular endothelial growth factor receptor 2 (VEGFR2) Biomarker Activity (AID 2283031); details: primary human endothelial cells (HUVEC); actives raise or lower the signal;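 as to AC50: cell-surface VEGFR2 protein level quantified by ELISA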
How it was run: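 In this multiplexed HUVEC system, biomarker ELISA was performed after 24 h chemical exposure. Parallel SRB staining (TCA fixation, 560 nm) tracked cytotoxicity; DMSO served as baseline.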

[2] = read-out: Human Leukocyte Antigen - DR isotype (HLADR), HLA-DRA (gene 3122); assay: BSK_BE3C_HLADR: BioMAP Diversity Plus: BE3C Assay for Human Leukocyte Antigen - DR isotype (HLADR) Biomarker Activity (AID 2283032); details: primary human bronchial epithelial cells; actives raise or lower the signal
How it was run: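 Signal came from an ELISA for HLA-DR in human bronchial epithelial primary cells harvested 24 h after treatment; gain- and loss-of-signal fitting used DMSO controls as reference.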

[3] = read-out: Vascular cell adhesion molecule 1 (VCAM1), VCAM1 (gene 7412); assay: BSK_4H_VCAM1: BioMAP Diversity Plus: 4H Assay for Vascular cell adhesion molecule 1 (VCAM1) Biomarker Activity (AID 2283033); details: primary human endothelial cells (HUVEC); actives raise or lower the signal
How it was run: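 Endpoint derived from bidirectional fitting against DMSO controls of VCAM-1 ELISA signal in umbilical vein endothelial cells sampled at 24 h following treatment.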

[4] = read-out: Monokine induced gamma interferon (MIG), CXCL9 (gene 4283); assay: BSK_BE3C_MIG: BioMAP Diversity Plus: BE3C Assay for Monokine induced gamma interferon (MIG) Biomarker Activity (AID 2283035); details: primary human bronchial epithelial cells; actives raise or lower the signal
How it was run: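 MIG level was determined by ELISA after 24 h chemical treatment of primary human bronchial epithelial cells. Values were fitted bidirectionally with DMSO as the negative control and activity baseline.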

[5] = read-out: Transforming growth factor beta 1 (TGFb1), TGFB1 (gene 7040); assay: BSK_BE3C_TGFb1: BioMAP Diversity Plus: BE3C Assay for Transforming growth factor beta 1 (TGFb1) Biomarker Activity (AID 2283036); details: primary human bronchial epithelial cells; actives raise or lower the signal
How it was run: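 In this human primary bronchial epithelial system, an ELISA quantified TGF-b1 one day after dosing. Endpoint changes in either direction were fitted relative to DMSO.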

[6] = read-out: urokinase plasminogen activator (uPA), PLAU (gene 5328); assay: BSK_BE3C_uPA: BioMAP Diversity Plus: BE3C Assay for urokinase plasminogen activator (uPA) Biomarker Activity (AID 2283038); details: primary human bronchial epithelial cells; actives raise or lower the signal
How it was run: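 Using confluent primary human lung bronchial epithelial cultures, we dosed chemicals, waited 24 h, then ran a uPA ELISA, fitting bidirectionally against DMSO.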

[7] = read-out: Urokinase-type plasminogen activator receptor (uPAR), PLAUR (gene 5329); assay: BSK_BE3C_uPAR: BioMAP Diversity Plus: BE3C Assay for Urokinase-type plasminogen activator receptor (uPAR) Biomarker Activity (AID 2283039); details: primary human bronchial epithelial cells; actives raise or lower the signal
How it was run: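 A uPAR ELISA serves as the readout, taken 24 h after treating primary human bronchial epithelial cells. Responses in either direction are fitted against DMSO, which defines baseline activity.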

[8] = read-out: Interleukin-6 (IL6), IL6 (gene 3569); assay: BSK_CASM3C_IL6: BioMAP Diversity Plus: CASM3C Assay for Interleukin-6 (IL6) Biomarker Activity for (AID 2283040); details: primary human coronary artery smooth muscle cells; actives raise or lower the signal
[9] = read-out: Interferon-gamma inducible Protein 10 (IP10), CXCL10 (gene 3627); assay: BSK_BE3C_IP10: BioMAP Diversity Plus: BE3C Assay for Interferon-gamma inducible Protein 10 (IP10) Biomarker Activity (AID 2283034); details: primary human bronchial epithelial cells; actives raise or lower the signal
How it was run: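 Using primary human bronchial epithelial cultures, the assay captures IP-10 by ELISA one day (24 h) after exposure. Parallel SRB staining of total protein flags overt cytotoxicity. Fits run bidirectionally relative to DMSO.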

[10] = read-out: Plasminogen activator inhibitor-1 (PAI1), SERPINE1 (gene 5054); assay: BSK_BE3C_PAI1: BioMAP Diversity Plus: BE3C Assay for Plasminogen activator inhibitor-1 (PAI1) Biomarker Activity (AID 2283037); details: primary human bronchial epithelial cells; actives raise or lower the signal
How it was run: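 PAI-1 biomarker levels in treated human bronchial epithelial cells are determined by ELISA at 24 h. Both increases and decreases relative to DMSO are fitted.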

Measured: AC50

COc1cc(OC)nc(Sc2cccc(Cl)c2C(=O)O)n1
not listed: [9] | [10]
inactive: all other assays above

CCCSP(=O)(OCC)Oc1ccc(Br)cc1Cl (centres undefined)
active: [2] 32.1 µM | [3] 29.8 µM | [9] 29.1 µM | [8] 23 µM
inactive: all other assays above

CCC(CC)Nc1c([N+](=O)[O-])cc(C)c(C)c1[N+](=O)[O-]
active: [8] 26.9 µM
not listed: [3] | [9]
inactive: all other assays above

C#CCC1=C(C)C(OC(=O)C2C(C=C(C)C)C2(C)C)CC1=O (centres undefined)
active: [9] 27.1 µM
not listed: [3] | [10]
inactive: all other assays above

CC(COc1ccc(Oc2ccccc2)cc1)Oc1ccccn1 (centres undefined)
active: [6] 17.8 µM
not listed: [3] | [10]
inactive: all other assays above

CC1=NNC(=O)N(/N=C/c2cccnc2)C1
not listed: [3] | [10]
inactive: all other assays above

CC(C)[C@H](C(=O)O[C@H](C#N)c1cccc(Oc2ccccc2)c1)c1ccc(Cl)cc1
active: [7] 5.23 µM
not listed: [3] | [9] | [10]
inactive: all other assays above

C=C(C)[C@H]1Cc2c(ccc3c2O[C@@H]2COc4cc(OC)c(OC)cc4[C@@H]2C3=O)O1
active: [1] 3.97 µM | [2] 6.33 µM
not listed: [3] | [9]
inactive: all other assays above

CCOP(=S)(OCC)Oc1cc(C)nc(C(C)C)n1
not listed: [3] | [10]
inactive: all other assays above

C[N+]1(C)CCCCC1
active: [5] 0.193 µM
not listed: [3] | [9] | [10]
inactive: all other assays above

CCOP(=S)(OCC)Oc1ccc([N+](=O)[O-])cc1
not listed: [3] | [9] | [10]
inactive: all other assays above

Nc1nc(N)nc(NC2CC2)n1
not listed: [3]
inactive: all other assays above

CCc1cnc(C2=NC(C)(C(C)C)C(=O)N2)c(C(=O)O)c1 (centres undefined)
not listed: [3] | [9] | [10]
inactive: all other assays above

CCC(=NOC/C=C/Cl)C1=C(O)CC(C2CCOCC2)CC1=O (centres undefined)
not listed: [3] | [10]
inactive: all other assays above

COP(=O)(OC)C(O)C(Cl)(Cl)Cl (centres undefined)
active: [7] 5.49 µM
not listed: [3] | [9] | [10]
inactive: all other assays above

CCCCN(CC)c1c([N+](=O)[O-])cc(C(F)(F)F)cc1[N+](=O)[O-]
active: [9] 29.9 µM
not listed: [3]
inactive: all other assays above

CCc1cccc(C)c1N(C(=O)CCl)C(C)COC (centres undefined)
not listed: [3] | [9] | [10]
inactive: all other assays above

CCOP(=O)(SC(C)CC)N1CCSC1=O (centres undefined)
not listed: [3] | [9] | [10]
inactive: all other assays above

CC[C@H](C)[C@H]1O[C@]2(C=C[C@@H]1C)C[C@@H]1C[C@@H](C/C=C(\C)[C@@H](O[C@H]3C[C@H](OC)[C@@H](O[C@H]4C[C@H](OC)[C@@H](NC)[C@H](C)O4)[C@H](C)O3)[C@@H](C)/C=C/C=C3\CO[C@@H]4[C@H](O)C(C)=C[C@@H](C(=O)O1)[C@]34O)O2
active: [2] 3.98 µM | [9] 7.15 µM | [4] 8.8 µM | [5] 9.47 µM | [6] 10.9 µM | [7] 5.78 µM
inactive: [1] | [8]
